Source: the supplement of paper PMC10646978
± gives the standard deviation.

Experiments:
Conditions in all cases: modulator concentration 10 µM
[1] = system: RAW-Dual (murine macrophage reporter line); test: NF-kB reporter (SEAP) activity fold change vs agonist alone; higher = enhanced NF-kB activity
Outline: (§1)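 RAW-Dual murine macrophage reporter cells were plated at 50 000 per well in 384-well plates, pin-transferred compound to 10 μM final, and pre-incubated for 1 hour at 37 °C before a PRR agonist was added and the cells incubated overnight. NF-κB activity was read from supernatant SEAP with QUANTI-Blue at 620 nm absorbance, and IRF activity from Lucia luciferase with QUANTI-Luc by luminescence. Each signal was expressed as fold change by dividing by the mean agonist-only control on the same plate. Two replicate plates were averaged, with errors obtained by propagation.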

[2] = system: RAW-Dual (murine macrophage reporter line); test: IRF reporter (Lucia luciferase) activity fold change vs agonist alone; higher = enhanced IRF activity
Outline: as §1

[3] = system: RAW-Dual (murine macrophage reporter line); test: viability score (confluency relative to resting cells, overnight) (fraction); higher = more viable, active = viable (0.7 or more)
Outline: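 Overnight exposure to 10 μM final compound was carried out on RAW-Dual macrophages in 384-well plates. IncuCyte software generated two confluency masks over all wells imaged with IncuCyte. The viability score gives confluency in relation to resting cells. A compound met the cutoff if each mask exceeded 70% of resting cells.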

[4] = agonist: CpG ODN 1826 0.5 ug/mL

Compound	NF-kB reporter [1, 4]	NF-kB reporter ([1]; agonist: LPS 0.1 ug/mL)	NF-kB reporter ([1]; agonist: MPLA […])	IRF reporter ([2]; agonist: 3'3'-cGAMP 10 ug/mL)	IRF reporter ([2]; agonist: LPS 0.1 ug/mL)	IRF reporter ([2]; agonist: MPLA […])	viability score [3]
COC12CC(COC(=O)c3cncc(Br)c3)CN(C)C1Cc1cn(C)c3cccc2c13 (configuration not stated)	1.02 ± 0.11	1.01 ± 0.078	1.03 ± 0.13	0.905 ± 0.065	1.16 ± 0.11	1.19 ± 0.16	1.04 (active)
CCOc1cc(C=C2N=C(c3cccc(C)c3)OC2=O)ccc1OC(=O)Cc1ccccc1	0.858 ± 0.069	0.959 ± 0.081	0.914 ± 0.057	0.8 ± 0.024	1.19 ± 0.1	0.964 ± 0.12	1.01 (active)
NC(=O)Cn1c(Cc2ccccc2Cl)nc2ccccc21	0.97 ± 0.061	0.84 ± 0.074	0.912 ± 0.031	0.996 ± 0.06	1.06 ± 0.093	0.99 ± 0.13	0.997 (active)
CCC1(C)CC(CCNCc2ccccc2)(c2ccc(C)cc2)CCO1 (configuration not stated)	0.701 ± 0.29	1.15 ± 0.099	1.19 ± 0.18	0.57 ± 0.018	1.38 ± 0.14	1.76 ± 0.31	0.547 (inactive)
CC12CCC3C(CCC4CC(=O)CCC43C)C1CCC2=O (configuration not stated)	1.29 ± 0.32	1.03 ± 0.058	0.933 ± 0.075	1.04 ± 0.044	1.23 ± 0.18	1.23 ± 0.17	0.997 (active)
c1cc2c(cc1C1OCC3C(c4ccc5c(c4)OCO5)OCC13)OCO2 (configuration not stated)	0.745 ± 0.22	1.16 ± 0.058	1.1 ± 0.082	0.841 ± 0.041	1.22 ± 0.17	1.24 ± 0.12	1 (active)
CCOc1cc(C=C2C(=O)NC(=O)NC2=O)ccc1OCc1c(Cl)cccc1Cl	1.06 ± 0.091	1.01 ± 0.07	0.938 ± 0.11	1.07 ± 0.038	1.35 ± 0.11	1.2 ± 0.14	1.01 (active)
COc1ccccc1CC(=O)N1CCN(Cc2cnnn2-c2ccccc2F)CC1	0.894 ± 0.048	0.985 ± 0.084	1.15 ± 0.065	1.16 ± 0.093	1.14 ± 0.19	1.11 ± 0.46	1.01 (active)
Br.NCCc1cc(O)c(O)cc1O	1.04 ± 0.28	0.911 ± 0.073	1.14 ± 0.08	0.609 ± 0.036	1.32 ± 0.24	1.19 ± 0.19	0.53 (inactive)
CCC1(C)CC(=O)NC(=O)C1	0.907 ± 0.15	0.842 ± 0.14	0.941 ± 0.054	0.899 ± 0.073	1.02 ± 0.11	1.11 ± 0.16	0.985 (active)
COc1cc2c(c(OC)c1OC)-c1ccc(OC)c(=O)cc1[C@@H](NC(C)=O)CC2	2.45 ± 0.12	1.8 ± 0.14	2.47 ± 0.11	0.0843 ± 0.011	1.5 ± 0.13	1.91 ± 0.42	0.687 (inactive)
Cl.N=C(N)NN	0.983 ± 0.15	1.02 ± 0.29	0.917 ± 0.064	0.892 ± 0.034	1.38 ± 0.27	1.25 ± 0.21	0.997 (active)
O=C(O)CCCc1ccc(N(CCCl)CCCl)cc1	1.03 ± 0.17	1.03 ± 0.084	1.11 ± 0.13	0.912 ± 0.027	1.29 ± 0.28	1.08 ± 0.12	0.994 (active)
C#CCOc1ccc(C=C2C(=O)NC(=O)N(c3cc(OC)c(Cl)cc3OC)C2=O)cc1Cl	1.1 ± 0.1	1 ± 0.059	0.899 ± 0.056	0.952 ± 0.051	1.15 ± 0.12	0.887 ± 0.055	1.01 (active)
Cc1ccc(-c2nn(-c3ccccc3)cc2C=C2C(=O)NC(=O)NC2=O)o1	1 ± 0.094	1.07 ± 0.066	1 ± 0.08	1.01 ± 0.037	1.42 ± 0.23	1.16 ± 0.072	1.01 (active)
Fc1ccc(CNCCc2c[nH]c3ccccc23)cc1	0.733 ± 0.32	1.08 ± 0.15	0.955 ± 0.075	0.751 ± 0.063	1.1 ± 0.12	1.29 ± 0.28	0.599 (inactive)
